The values below come from PubChem BioAssay (NCI).

Each structure is given as a SMILES string. Values joined by “and” are separate entries in the source; they are usually repeats but may differ in a detail not shown here. Identical values can stand only once. The panel holds about 83,000 compounds, 20% with a hit somewhere; the sample as a whole holds those more often.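 Cell lines were cultured in 96-well plates, exposed to a single compound concentration, and assessed for percent growth 48 hours later.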 More than one record can exist for a structure, and the calls need not agree. Active and inactive are the calls of the source. Rule for the calls: active = growth percent below 10; inactive = the rest.

Assay in all cases: NCI-60 one-dose screen, 48 h (100 = growth as untreated, 0 = no growth, -100 = all killed)
Holding throughout (settings): 10 µM unless noted

In test [1] the test system is NCI-H23 lung.
Test [2] relates to NCI-H226 lung.
Test [3] relates to NCI-H322M lung.
Test [4] has as its system HOP-62 NSCLC.
The subject of test [5] is NCI-H460 lung.
Test [6] relates to HOP-92 NSCLC.
Test [7] relates to NCI-H522 lung.
Test [8] concerns A549/ATCC NSCLC.
Test [9] relates to 786-0 renal.
The test system of test [10] is COLO 205 colon.
Test [11] deals with DU-145 prostate.
The test system of test [12] is K-562 leukemia.
Test [13] concerns MALME-3M melanoma.
Test [14] has as its system MDA-MB-231 breast.
The test system of test [15] is RXF 393 renal.
The test system of test [16] is SF-268 CNS.
The subject of test [17] is SF-295 CNS.
Test [18] deals with SF-539 CNS.
The subject of test [19] is UACC-257 melanoma.
Test [20] deals with M14 melanoma.

For the molecule `Nc1cc(-c2cccc(OC(F)(F)F)c2)nc2ccc(N3CCCC3)cc12`, the growth was 43.5% (inactive) and 40.1% (inactive) and 38.5% (inactive) in [1]; 40.2% (inactive) and 48.3% (inactive) and 33.8% (inactive) in test [2]; 49.5% (inactive) and 51.3% (inactive) and 39% (inactive) in test [3]; 57.1% (inactive) and 66.1% (inactive) and 15.6% (inactive) in test [4]; 7.01% (active) and 7.24% (active) and 3.29% (active) in [5]; -0.264% (active) and 3.71% (active) and -3.62% (active) in test [6]. For the same molecule, the growth in test [7] was -13.4% (active) and 4.49% (active) and -38.1% (active); in test [8], 15.1% (inactive) and 18.4% (inactive) and 13.8% (inactive); in test [9], 9.51% (active) and 22.1% (inactive) and 16.1% (inactive); in test [10], -58.4% (active) and -35.8% (active) and -80.6% (active); in test [11], 14.4% (inactive) and 16.2% (inactive) and 5.85% (active); in test [12] it was -12.9% (active) and 4.92% (active) and 3.73% (active). In addition, the growth in [13] is -28.6% (active) and 51.7% (inactive) and 24.8% (inactive); in test [14] it was 5.28% (active) and 18.1% (inactive) and 29.3% (inactive); in [15], 7.48% (active) and 12.1% (inactive) and 20.7% (inactive); in test [16], 26.1% (inactive) and 28.4% (inactive) and 27.6% (inactive); in test [17] it was 5.27% (active) and 16.2% (inactive) and 9.05% (active); in [18], -39.9% (active) and -21.2% (active) and -28.5% (active). The growth in [19] is -42.2% (active) and 74.8% (inactive) and 48.9% (inactive); in test [20], -72.1% (active) and 1.77% (active) and -1.96% (active).

`CO/N=C/C=C\C(=O)N/C=C/C[C@H]1/C=C/[C@H](O)/C=C\C=C\c2cccc(O)c2C(=O)O1`: the growth in test [1] is 61.4% (inactive) and 54.8% (inactive); in test [2], -81.9% (active) and -73.8% (active); in test [3], 42.8% (inactive) and 51.7% (inactive); in [4] it was 19.5% (inactive) and 17.4% (inactive); in [5], 16.9% (inactive) and 8.82% (active); in [6], 23.9% (inactive) and -9.99% (active). For the same molecule, the growth in test [7] is 28.1% (inactive) and 15% (inactive); in test [8] it was 18.1% (inactive) and 12% (inactive); in test [9], 24.2% (inactive) and 18.7% (inactive); in [10], 15.2% (inactive) and 14.3% (inactive); in test [11], 55.6% (inactive) and 40% (inactive); in test [12], 4.46% (active) and 2.94% (active). For the same molecule, the growth is 59.8% (inactive) and 22.5% (inactive) in [13]; 27.3% (inactive) and 41.9% (inactive) in test [14]; 51% (inactive) and 55.5% (inactive) in test [15]; 45.5% (inactive) and 31.9% (inactive) in test [16]; -36.9% (active) and -43.7% (active) in test [17]; 21% (inactive) and 4.04% (active) in test [18]. Also, the growth in test [19] is -16.7% (active) and 21.8% (inactive); in [20] it was -13.4% (active) and -41% (active).

With `O=C(N/N=C/c1ccccc1)N/N=C/c1ccccc1`, the growth was 118% (inactive) and 101% (inactive) in [1]; 106% (inactive) and 78.9% (inactive) in test [2]; 103% (inactive) and 116% (inactive) in test [3]; 104% (inactive) and 117% (inactive) in [4]; 118% (inactive) and 95.1% (inactive) in test [5]; 100% (inactive) and 90.3% (inactive) in test [6]. The growth in [7] was 99.5% (inactive) and 106% (inactive); in [8], 102% (inactive) and 104% (inactive); in test [9], 118% (inactive) and 116% (inactive); in test [10] it was 109% (inactive) and 129% (inactive); in test [11], 131% (inactive) and 109% (inactive); in test [12] it was 95% (inactive). The growth in [13] was 94.4% (inactive) and 107% (inactive); in test [14], 106% (inactive); in test [15], 107% (inactive) and 98.5% (inactive); in test [16], 112% (inactive) and 100% (inactive); in test [17], 92.4% (inactive) and 105% (inactive); in [18], 100% (inactive) and 98.3% (inactive). Besides, the growth is 90.3% (inactive) and 106% (inactive) in test [19]; 123% (inactive) and 115% (inactive) in [20].

As for `CCN(CC)C(=S)SSC(=S)N(CC)CC`, the growth in test [1] is 91% (inactive) and 111% (inactive); in test [2] it was 86.5% (inactive) and 104% (inactive); in test [3] it was 84.8% (inactive) and 102% (inactive); in [4], 82.1% (inactive) and 88.7% (inactive); in test [5], 62.4% (inactive) and 111% (inactive); in test [6] it was 90.4% (inactive) and 110% (inactive). Further, the growth is 58.1% (inactive) and 88.8% (inactive) in test [7]; 85.5% (inactive) in test [8]; 91.2% (inactive) and 91.7% (inactive) in test [9]; 82.9% (inactive) and 106% (inactive) in test [10]; 83.4% (inactive) and 109% (inactive) in test [11]; 54.6% (inactive) and 80.5% (inactive) in test [12]. Also, the growth in test [13] is 61.2% (inactive) and 113% (inactive); in [14], 81.6% (inactive) and 102% (inactive); in [15], 105% (inactive) and 131% (inactive); in test [16] it was 88.1% (inactive) and 95.7% (inactive); in test [17], 78.5% (inactive) and 103% (inactive); in test [18], 91.5% (inactive) and 92.8% (inactive). For the same molecule, the growth in test [19] is 69.7% (inactive) and 69.5% (inactive); in test [20], 66.8% (inactive) and 92.4% (inactive).

On to `CNC(=O)c1cc(Oc2ccc(NC(=O)Nc3ccc(Cl)c(C(F)(F)F)c3)cc2)ccn1`, for which the growth was -10.2% (active) and -19.9% (active) in test [1]; -17.8% (active) and -23.1% (active) in test [2]; -2.52% (active) and 18.3% (inactive) in test [3]; 5.13% (active) and 22.5% (inactive) in test [4]; 6.19% (active) and 2.65% (active) in [5]; -22.9% (active) and -30.7% (active) in [6]. The growth in test [7] is -18.5% (active) and -38.9% (active); in test [8], 3.89% (active) and -36.4% (active); in test [9], 16.2% (inactive) and 15.5% (inactive); in test [10], -46% (active) and -24.7% (active); in [11], 20.7% (inactive) and 13.7% (inactive); in test [12], 1.27% (active) and 29.2% (inactive). In addition, the growth in [13] was -40.2% (active) and 53% (inactive); in [14] it was -34% (active) and -34.5% (active); in test [15], -35.8% (active) and -56.3% (active); in [16], 25.7% (inactive) and 7.26% (active); in [17], 10.7% (inactive) and 6.13% (active); in [18], -33.4% (active) and 10.8% (inactive). The growth in test [19] was -26.1% (active); in test [20], -4.68% (active) and 5.32% (active).

On to `COc1ccccc1C(C)=O`, for which the growth is 94% (inactive) and 109% (inactive) in test [1]; 95.2% (inactive) and 107% (inactive) in [2]; 97.5% (inactive) and 103% (inactive) in test [3]; 107% (inactive) and 102% (inactive) in [4]; 99.8% (inactive) and 109% (inactive) in test [5]; 70.5% (inactive) in [6]. Also, the growth in test [7] was 113% (inactive); in [8], 107% (inactive) and 96.9% (inactive); in test [9], 110% (inactive) and 96.6% (inactive); in test [10], 105% (inactive); in test [11], 107% (inactive) and 113% (inactive); in [12] it was 84.9% (inactive) and 106% (inactive). For the same molecule, the growth in test [13] was 114% (inactive) and 107% (inactive); in test [14], 104% (inactive) and 117% (inactive); in test [15], 99.3% (inactive) and 121% (inactive); in test [16] it was 92.7% (inactive) and 107% (inactive); in test [17], 106% (inactive); in test [18] it was 105% (inactive) and 107% (inactive). Also, the growth is 107% (inactive) and 110% (inactive) in test [19]; 105% (inactive) and 95.7% (inactive) in [20].

For the molecule `O=S(=O)(Nc1ccccc1)C1CCCCC1`, the growth in test [1] is 98.6% (inactive) and 96.6% (inactive); in test [2], 106% (inactive) and 103% (inactive); in test [3], 103% (inactive) and 116% (inactive); in test [4] it was 107% (inactive) and 101% (inactive); in test [5], 112% (inactive) and 118% (inactive); in test [6], 113% (inactive) and 108% (inactive). The growth is 84.5% (inactive) and 94.1% (inactive) in test [7]; 98.7% (inactive) and 108% (inactive) in [8]; 105% (inactive) and 110% (inactive) in test [9]; 102% (inactive) and 122% (inactive) in test [10]; 108% (inactive) and 113% (inactive) in test [11]; 97.6% (inactive) and 93.8% (inactive) in test [12]. Also, the growth in test [13] is 121% (inactive) and 123% (inactive); in [14], 106% (inactive) and 105% (inactive); in test [15], 120% (inactive) and 118% (inactive); in test [16] it was 99% (inactive) and 114% (inactive); in [17], 105% (inactive) and 110% (inactive); in test [18], 109% (inactive) and 95.4% (inactive). For the same molecule, the growth in [19] is 108% (inactive) and 107% (inactive); in test [20], 101% (inactive) and 99.5% (inactive).
